Inconclusive results are not listed. Calls of active or inactive are those of the source. Unless noted, calls follow the shape of the dose curve; as a rule, active = well fitted curve in the direction sought with a large enough effect in the repeat runs; inconclusive = weak or mixed curves; inactive = no such curve, though single readings can be large; an effect the other way counts as inactive or inconclusive.
Columns and labels:
[1] = biological target: Retinoic acid receptor RXR-alpha (Homo sapiens) (UniProt P19793); assay: qHTS assay to identify small molecule agonists of the RXR signaling pathway (AID 1159527; calls by dose curve; also: nearly all actives have a fitted effect of over 35% in size)
Retinoic acid receptor RXR-alpha (Homo sapiens), sequence (P19793 whole entry, looked up): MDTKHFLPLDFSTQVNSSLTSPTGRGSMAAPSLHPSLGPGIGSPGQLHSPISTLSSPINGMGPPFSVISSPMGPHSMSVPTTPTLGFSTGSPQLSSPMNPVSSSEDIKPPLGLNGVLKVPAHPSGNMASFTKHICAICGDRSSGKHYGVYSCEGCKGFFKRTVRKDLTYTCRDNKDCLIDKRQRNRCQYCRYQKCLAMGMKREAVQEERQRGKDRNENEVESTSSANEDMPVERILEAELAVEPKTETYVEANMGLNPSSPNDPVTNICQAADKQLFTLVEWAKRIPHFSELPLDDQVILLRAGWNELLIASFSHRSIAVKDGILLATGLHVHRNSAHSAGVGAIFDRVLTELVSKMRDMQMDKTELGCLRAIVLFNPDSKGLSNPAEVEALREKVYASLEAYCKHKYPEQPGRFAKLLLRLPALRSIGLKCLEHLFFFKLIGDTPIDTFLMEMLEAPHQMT
Method in brief: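 Cells plated at 2,000/well, rested 5 hr at 37 C, pin-dosed with DMSO compound solutions, incubated 16 hr, then loaded with B/G FRET substrate for 2 hr at RT before dual-emission fluorescence reading.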

[2] = qHTS assay to identify small molecule agonists of the RXR signaling pathway - cell viability counter screen (AID 1159529);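 also: HEK 293T cells carrying an RXR-alpha UAS beta-lactamase reporter; series mostly up to about 77 µM; nearly all actives have a fitted effect of over 50% in size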
Method in brief: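 Steps: seed RXR-alpha-UAS-bla HEK 293T cells in assay medium containing 2% charcoal-stripped FBS; incubate 5 hr; add compounds in DMSO; incubate 16 hr at 37 C; after the bla read, add CellTiter-Glo and read luminescence at 30 min.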

[3] = qHTS assay to identify small molecule antagonists of the retinoid acid receptor (RAR) signaling pathway - cell viability counter screen (AID 1159551); also: nearly all actives have a fitted effect of over 35% in size
Method in brief: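 Measured by luminescent ATP detection, viability reflects C3RL4 cells treated 6 h at 37 C with test chemicals in the presence of 1 uM (final) retinol.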

[4] = qHTS assay to identify small molecule antagonists of the retinoic acid receptor (RAR) signaling pathway (AID 1159552; also: nearly all actives have a fitted effect of over 50% in size)
Method in brief: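 Retinol at 1 uM final stimulated RARE-luciferase expression in C3RL4 cells exposed to test compounds for 6 hr at 37 C. Reduced luminescence, read 30 min after detection reagent, indicated pathway antagonism.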

[5] = qHTS assay to identify small molecule agonists of the retinoic acid receptor (RAR) signaling pathway (AID 1159553)
Method in brief: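 6 hr compound exposure (DMSO vehicle) of overnight-plated C3RL4 RARE-luc cells at 37 C; luminescence quantified after 30 min RT with luciferase reagent.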

[6] = qHTS assay to identify small molecule antagonists of the estrogen related receptor (ERR) signaling pathway from Tox21 library - cell viability counter screen (AID 1224834); also: nearly all actives have a fitted effect of over 30% in size
Method in brief: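 Seeded ERR cells were rested 6 h at 37 C/5% CO2 before compounds, positive and negative controls or DMSO were added. Incubation continued for 17.5 h, and viability was then quantified by CellTiter-Fluor fluorescence.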

[7] = biological target: Luciferin 4-monooxygenase (Photinus pyralis) (UniProt P08659); assay: qHTS assay to identify small molecule inhibitors of firefly luciferase (AID 1224835); also: series mostly up to about 120 µM; nearly all actives have a fitted effect of over 25% in size
Luciferin 4-monooxygenase (Photinus pyralis), sequence (P08659 whole entry, looked up): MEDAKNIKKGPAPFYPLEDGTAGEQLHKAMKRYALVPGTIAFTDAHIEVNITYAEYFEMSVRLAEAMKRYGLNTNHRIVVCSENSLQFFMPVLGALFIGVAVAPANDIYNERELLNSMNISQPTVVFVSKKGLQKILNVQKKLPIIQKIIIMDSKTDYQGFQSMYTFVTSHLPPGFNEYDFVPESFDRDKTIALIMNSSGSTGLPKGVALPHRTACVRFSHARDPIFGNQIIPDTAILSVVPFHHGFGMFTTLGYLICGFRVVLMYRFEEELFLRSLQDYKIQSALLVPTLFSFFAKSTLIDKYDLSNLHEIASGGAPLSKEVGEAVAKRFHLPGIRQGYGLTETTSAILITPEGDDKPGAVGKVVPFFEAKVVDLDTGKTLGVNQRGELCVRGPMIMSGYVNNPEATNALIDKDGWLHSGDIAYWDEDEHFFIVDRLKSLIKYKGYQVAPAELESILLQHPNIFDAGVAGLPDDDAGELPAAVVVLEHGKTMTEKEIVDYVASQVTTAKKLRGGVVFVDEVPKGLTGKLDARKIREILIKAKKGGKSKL
Method in brief: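 Quantitative HTS format; KM concentrations of both substrates. Purified P. pyralis FLuc activity quantified from luminescence images.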

[8] = qHTS assay to identify small molecule agonists of the constitutive androstane receptor (CAR) signaling pathway - cell viability counter screen (AID 1224836); also: series mostly up to about 92 µM; nearly all actives have a fitted effect of over 45% in size
Method in brief: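 Cells were seeded and incubated 4 hrs. Compounds were added across 15 concentrations together with PK11195 at 0.75 uM final. Plates were incubated 23 hrs at 37 C. CellTiter-Fluor was added and fluorescence measured.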

[9] = qHTS assay to identify small molecule antagonists of the constitutive androstane receptor (CAR) signaling pathway - cell viability counter screen (AID 1224837); also: series mostly up to about 92 µM; nearly all actives have a fitted effect of over 45% in size
Method in brief: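 To flag cytotoxic false antagonists, HepG2 hCAR/CYP2B6-2.2kb cells were treated 23 hr with 15-concentration compound series and 50 nM CITCO at 37 C/5% CO2; CellTiter-Fluor fluorescence was the measured end point.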

[10] = biological target: Nuclear receptor subfamily 1 group I member 3 (Homo sapiens) (UniProt Q14994); assay: qHTS assay to identify small molecule antagonists of the constitutive androstane receptor (CAR) signaling pathway (AID 1224838);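 also: HepG2 cells stably expressing hCAR with CYP2B6 luciferase reporter stimulated by CITCO; nearly all actives have a fitted effect of over 40% in size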
Nuclear receptor subfamily 1 group I member 3 (Homo sapiens), sequence (Q14994 whole entry, looked up): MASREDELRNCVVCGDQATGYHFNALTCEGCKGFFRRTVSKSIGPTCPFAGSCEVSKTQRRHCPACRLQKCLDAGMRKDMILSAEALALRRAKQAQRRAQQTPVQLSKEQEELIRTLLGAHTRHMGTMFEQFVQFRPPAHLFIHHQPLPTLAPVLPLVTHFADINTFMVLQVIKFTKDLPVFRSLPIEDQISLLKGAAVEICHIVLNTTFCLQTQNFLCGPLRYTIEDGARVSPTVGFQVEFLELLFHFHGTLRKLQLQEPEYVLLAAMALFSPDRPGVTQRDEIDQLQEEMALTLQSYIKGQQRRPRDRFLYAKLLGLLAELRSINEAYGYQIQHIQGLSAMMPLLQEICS
Method in brief: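 Human hepatoma HepG2 cells expressing hCAR and a CYP2B6 promoter (2.2 kb) luciferase construct; compound titration (15 points) with 50 nM CITCO final, 24 h at 37 C/5% CO2; luminescence via ONE-Glo after 30 min at room temperature.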

[11] = biological target: Nuclear receptor subfamily 1 group I member 3 (Homo sapiens) (UniProt Q14994); assay: qHTS assay to identify small molecule agonists of the constitutive androstane receptor (CAR) signaling pathway (AID 1224839);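 also: HepG2 cells stably carrying human CAR and a CYP2B6 luciferase reporter; series mostly up to about 92 µM; nearly all actives have a fitted effect of over 15% in size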
Method in brief: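 Cells were plated and incubated 4 hrs, then dosed with compounds at 15 concentrations. PK11195 was added to 0.75 uM final. After 24 hrs at 37 C, luciferase luminescence was measured.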

[12] = qHTS assay to identify small molecule antagonists of the estrogen related receptor signaling pathway with the pleiotropic PPARgamma coactivator (PGC) from Tox21 10K library - cell viability counter screen (AID 1224840; active = well fitted cell-killing curve with a large enough effect in the repeat runs, not every such curve was filed as active; also: nearly all actives have a fitted effect of over 40% in size)
Method in brief: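 Seeded PGC/ERR cells (2,000/well, 6 h, 37 C/5% CO2) get compound by pin tool; 17.5 h incubation at 37 C; CellTiter-Fluor added, 30 min, fluorescence measured.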

[13] = qHTS assay to identify small molecule antagonists of the estrogen related receptor (ERR) signaling pathway - cell viability counter screen (AID 1224818); also: series mostly up to about 46 µM
Method in brief: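 Compounds dissolved in DMSO were applied to ERR cells seeded at 2,000 per well 6 h earlier. Cell viability followed 17.5 h later via 30-min CellTiter-Fluor fluorescence.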

[14] = qHTS assay to identify small molecule antagonists of the estrogen related receptor (ERR) signaling pathway (AID 1224819;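 also: luminescence from an ERR-driven luciferase reporter measured with One-Glo reagent; series mostly up to about 46 µM; nearly all actives have a fitted effect of over 50% in size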)
Method in brief: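 Compounds dissolved in DMSO were pin-transferred onto ERR cells that had been plated 6 h earlier, and cells were then incubated 18 h at 37 C; signal was luciferase luminescence via One-Glo.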

[15] = qHTS assay to identify small molecule agonists of the estrogen related receptor (ERR) signaling pathway (AID 1224820)
Method in brief: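 Following a 6 h settling period, 2,000 ERR cells per well receive DMSO-dissolved compounds by pin tool and incubate 18 h at 37 C; agonist activity is scored from One-Glo luminescence read 30 min post-addition.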

[16] = test system: estrogen-related receptor alpha (ERRalpha) with PGC-1alpha coactivator, human; assay: qHTS assay to identify small molecule antagonists of the estrogen related receptor signaling pathway with the pleiotropic PPARgamma coactivator (PGC) (AID 1224821; calls by dose curve;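 also: series mostly up to about 46 µM; lower luminescence signal means antagonism of PGC/ERR signalling; nearly all actives have a fitted effect of over 50% in size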)
Method in brief: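 Screening used NTP's PGC/ERR cells, dosed via pin tool with compound in DMSO alongside positive and negative controls. After 18 h at 37 C, One-Glo reagent sat 30 min at room temperature before luminescence detection.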

[17] = qHTS assay to identify small molecule antagonists of the estrogen related receptor signaling pathway with the pleiotropic PPARgamma coactivator (PGC) cell viability counter screen (AID 1224822; also: series mostly up to about 46 µM)
Method in brief: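 Counter screen for cell viability: PGC/ERR cells, 6 h pre-incubation after plating, 17.5 h compound exposure at 37 C, fluorescence from CellTiter-Fluor after 30 min.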

[18] = qHTS assay to identify small molecule agonists of the estrogen related receptor signaling pathway with the pleiotropic PPARgamma coactivator (PGC) (AID 1224823)
Method in brief: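 In this quantitative high-throughput screen, an 18 h, 37 C treatment of PGC/ERR cells with compounds in DMSO preceded a One-Glo luminescence read taken after 30 min at room temperature.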

[19] = qHTS assay to identify small molecule antagonists of the estrogen related receptor signaling pathway with the pleiotropic PPARgamma coactivator (PGC) from Tox21 10K library (AID 1224841; call rule not given here)
Method in brief: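 Test chemicals dissolved in DMSO were applied to pre-incubated (6 h) PGC/ERR cells at 2,000 cells/well for an 18 h, 37 C treatment; reporter luminescence was then read using One-Glo.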

[20] = qHTS assay to identify small molecule agonists of the estrogen related receptor signaling pathway with the pleiotropic PPARgamma coactivator (PGC) from Tox21 10K library (AID 1224842); also: nearly all actives have a fitted effect of over 15% in size
Method in brief: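 PGC/ERR reporter cells (NTP line) were seeded 2,000 per well, rested 6 h at 37 C/5% CO2, then pin-dosed with compounds in DMSO for 18 h at 37 C; luciferase read by One-Glo luminescence after 30 min at room temperature.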

Measured: Potency

CCOC(=O)c1c(N)sc2c1CCN(Cc1ccccc1)C2
not listed: [13] | [14] | [15] | [16] | [17] | [18] | [19] | [20]
inactive: all other assays above

Cc1ccc(NC(=O)N(C)C)cc1NC(=O)N(C)C
not listed: [13] | [14] | [15] | [16] | [17] | [18] | [19] | [20]
inactive: all other assays above

CC(=O)OC(C)C[N+](C)(C)C (configuration not stated)
not listed: [11]
inactive: all other assays above

CC(C)(C(=O)c1cccnc1)c1cccnc1
inactive: [1] | [2] | [3] | [4] | [5] | [6] | [7] | [8] | [9] | [10] | [12]

C1CCCCC1
not listed: [13] | [14] | [15] | [16] | [17] | [18]
inactive: all other assays above

CC[C@@H](CO)NCCN[C@@H](CC)CO
not listed: [13] | [14] | [15] | [16] | [17] | [18]
inactive: all other assays above

CCCCCCC(O)CCCCCCCCCCC(=O)OC (configuration not stated)
not listed: [13] | [14] | [15] | [16] | [17] | [18] | [19] | [20]
inactive: all other assays above

CC(C)C1CCC(C(=O)N[C@H](Cc2ccccc2)C(=O)O)CC1 (some centres not stated)
inactive: [1] | [2] | [3] | [4] | [5] | [6] | [7] | [8] | [9]

Nc1ccc(F)cc1
not listed: [13] | [14] | [15] | [16] | [17] | [18]
inactive: all other assays above

CC1CCCC(=O)C1=O (configuration not stated)
not listed: [13] | [14] | [15] | [16] | [17] | [18] | [19] | [20]
inactive: all other assays above

CCc1ccc(C)cc1
inactive: [1] | [2] | [3] | [4] | [5] | [6] | [7] | [8] | [9] | [10] | [11]

Cc1ccc(N(CCO)CCO)cc1
inactive: [1] | [2] | [3] | [4] | [5] | [6] | [7] | [8] | [9] | [10] | [12]

COC1CCC=CO1 (configuration not stated)
not listed: [13] | [14] | [15] | [16] | [17] | [18]
inactive: all other assays above

O=C1OC(=O)c2c(Br)c(Br)c(Br)c(Br)c21
not listed: [13] | [14] | [15] | [16] | [17] | [18] | [19] | [20]
inactive: all other assays above

O=C1[C@@H]2[C@H]3CC[C@H](C3)[C@@H]2C(=O)N1CCCCN1CCN(c2ncccn2)CC1
not listed: [13] | [14] | [15] | [16] | [17] | [18] | [19] | [20]
inactive: all other assays above

CC1=CC[C@@]23C[C@@H]1C(C)(C)[C@@H]2CC[C@H]3C
inactive: [1] | [2] | [3] | [4] | [5] | [6] | [7] | [8] | [9]

O=C(O)CCC(=O)OC[C@@H](NC(=O)C(Cl)Cl)[C@H](O)c1ccc([N+](=O)[O-])cc1
not listed: [13] | [14] | [15] | [16] | [17] | [18] | [19] | [20]
inactive: all other assays above

CSCC[C@H](NC(=O)[C@H](Cc1c[nH]c2ccccc12)NC(=O)CCNC(=O)OC(C)(C)C)C(=O)N[C@@H](CC(=O)O)C(=O)N[C@@H](Cc1ccccc1)C(N)=O
not listed: [13] | [14] | [15] | [16] | [17] | [18] | [19] | [20]
inactive: all other assays above
